In the supplement of paper PMC10849652:
Of roughly 8,800 targets only a part is listed; those with a hit were picked by preference. About 0.5% of all pairs of compound and target were hits.

Key:
Experiment in all cases: log2 fold change, soluble protein after heating vs DMSO (PISA); higher = thermal stabilisation; K562 lysate, 10 uM; active = over 0.2 and 3.5 SD of the protein, either way, in both replicates (recomputed)
ibrutinib = compound: C=CC(=O)N1CCC[C@@H](n2nc(-c3ccc(Oc4ccccc4)cc3)c3c(N)ncnc32)C1 [ibrutinib]
In short: (§1)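 Following dounce homogenisation of K562 pellets in PBS pH 7.4 with 1 mM MgCl2, crude extract at 1 mg/mL protein was incubated for 30 min with 10 μM compound. Aliquots were then heated for 3 min over 48°C-58°C and pooled, NP-40 was added to 0.5% at 4°C, and soluble protein was recovered as the supernatant at 21,000xg for 90 min. Channel-sum-equalised TMTpro 16plex LC-MS/MS quantified this protein. Each value, from duplicates, is a log-two fold change in thermal stability relative to solvent controls.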

[1] = compound: CC(=O)c1cnc2ccc(-c3cc(Cl)c(O)c(Cl)c3)nc2c1N[C@H]1CC[C@H](CN(C)C)CC1
In short: as §1

ralimetinib = compound: CC(C)(C)Cn1c(N)nc2ccc(-c3[nH]c(C(C)(C)C)nc3-c3ccc(F)cc3)nc21 [ralimetinib]
In short: as §1

[2] = compound: CC(C)(O)CC(=O)NCCn1ccc2ncnc(Nc3ccc(Oc4cccc(C(F)(F)F)c4)c(Cl)c3)c21
In short: as §1

[3] = compound: CC(C)C1=C2N=C(C=C(N2N=C1)NCC3=CC=CC=C3)NCCCCCCN
In short: as §1

[4] = compound: CC1=C(C(CC(=O)N1)C2=CC=C(C=C2)C(F)(F)F)C(=O)NC3=C(C=C4C(=C3)C=NN4)F
In short: as §1

[5] = compound: CC1=C(C2=C(C=C1)C(=O)C3=CC=CC=C3N2CCCN)C
In short: as §1

[6] = compound: CC1=C(C=C(C=C1)NC(=O)C2=CC(=CC=C2)C(C)(C)C#N)NC3=CC4=C(C=C3)N=CN(C4=O)C
In short: as §1

[7] = compound: CC1=C(C=C(C=C1)NC(=O)C2=CC(=CC=C2)N(C)C)NC(=O)C3=CC=C(C=C3)O
In short: as §1

[8] = compound: CC1=CC=C(C=C1)SC2=C3C=C(SC3=CN=C2)C(=O)N
In short: as §1

Measured: log2 fold change

EXTL2 (UniProt Q9UBQ6)
inactive: ibrutinib 0.217 | [1] -0.056 | ralimetinib -0.015 | [2] 0 | [3] -0.077 | [4] 0.021 | [5] -0.146 | [6] 0.014 | [7] -0.04 | [8] -0.071

EDC3 (UniProt Q96F86)
Chain of UniProt Q96F86 (Q96F86 whole entry, looked up): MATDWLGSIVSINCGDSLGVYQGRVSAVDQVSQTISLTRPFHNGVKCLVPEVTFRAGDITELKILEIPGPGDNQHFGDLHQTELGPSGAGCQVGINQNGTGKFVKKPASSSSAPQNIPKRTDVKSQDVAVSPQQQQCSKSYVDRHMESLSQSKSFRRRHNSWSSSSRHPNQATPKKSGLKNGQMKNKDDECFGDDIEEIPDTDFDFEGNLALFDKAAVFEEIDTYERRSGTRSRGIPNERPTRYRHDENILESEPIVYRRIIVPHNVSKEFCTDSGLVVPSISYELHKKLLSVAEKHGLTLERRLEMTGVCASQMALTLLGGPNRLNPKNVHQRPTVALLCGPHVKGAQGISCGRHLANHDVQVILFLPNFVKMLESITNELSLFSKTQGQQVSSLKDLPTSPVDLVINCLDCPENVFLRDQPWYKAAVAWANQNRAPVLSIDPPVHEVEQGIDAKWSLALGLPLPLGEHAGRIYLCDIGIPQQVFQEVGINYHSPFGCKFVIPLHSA
inactive: ibrutinib 0.038 | [1] 0.016 | ralimetinib 0.004 | [2] 0.001 | [3] 0.046 | [4] 0.039 | [5] -0.014 | [6] 0.009 | [7] 0.019 | [8] -0.023

FTSJ3 (UniProt Q8IY81)
inactive: ibrutinib 0.05 | [1] 0.005 | ralimetinib 0.026 | [2] -0.033 | [3] 0.086 | [4] 0.016 | [5] -0.037 | [6] -0.01 | [7] 0.002 | [8] 0.04

DSN1 (UniProt Q9H410)
inactive: ibrutinib -0.004 | [1] -0.023 | ralimetinib 0.011 | [2] 0.001 | [3] -0.015 | [4] 0.024 | [5] -0.018 | [6] 0.017 | [7] 0.025 | [8] -0.011

EP300 (UniProt Q09472)
inactive: ibrutinib 0.084 | [1] 0.117 | ralimetinib -0.026 | [2] -0.011 | [3] -0.07 | [4] 0.423 | [5] -0.011 | [6] -0.035 | [7] -0.025 | [8] -0.008

EIF2AK2 (UniProt P19525)
inactive: ibrutinib 0.014 | [1] 0.015 | ralimetinib -0.025 | [2] 0.035 | [3] -0.009 | [4] 0.015 | [5] -0.008 | [6] -0.015 | [7] -0.019 | [8] -0.03

FTL (UniProt P02792)
Chain of UniProt P02792 (P02792 whole entry, looked up): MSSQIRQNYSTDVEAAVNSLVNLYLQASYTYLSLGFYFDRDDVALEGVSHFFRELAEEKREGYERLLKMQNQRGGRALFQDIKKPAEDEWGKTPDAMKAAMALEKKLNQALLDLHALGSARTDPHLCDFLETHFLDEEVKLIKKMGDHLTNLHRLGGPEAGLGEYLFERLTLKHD
inactive: ibrutinib -0.026 | [1] -0.025 | ralimetinib -0.146 | [2] -0.257 | [3] 0.023 | [4] 0.027 | [5] 0.041 | [6] 0.023 | [7] 0.033 | [8] 0.053

GALK1 isoform 2 (UniProt P51570)
inactive: ibrutinib 0.002 | [1] 0.032 | ralimetinib -0.013 | [2] -0.001 | [3] -0.006 | [4] -0.021 | [5] -0.026 | [6] 0.002 | [7] -0.001 | [8] 0.04

FIBP (UniProt O43427)
Chain of UniProt O43427 (O43427 whole entry, looked up): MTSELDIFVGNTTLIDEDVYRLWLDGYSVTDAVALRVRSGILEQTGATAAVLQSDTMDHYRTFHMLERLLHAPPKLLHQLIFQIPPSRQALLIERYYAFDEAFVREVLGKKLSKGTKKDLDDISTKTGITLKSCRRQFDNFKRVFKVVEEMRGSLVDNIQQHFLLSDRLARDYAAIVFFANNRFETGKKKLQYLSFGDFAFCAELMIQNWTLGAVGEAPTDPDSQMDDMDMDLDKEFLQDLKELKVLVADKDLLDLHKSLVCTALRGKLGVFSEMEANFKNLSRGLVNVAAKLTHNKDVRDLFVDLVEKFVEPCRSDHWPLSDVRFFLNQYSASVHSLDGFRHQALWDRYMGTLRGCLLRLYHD
inactive: ibrutinib 0.015 | [1] 0.02 | ralimetinib 0.032 | [2] -0.026 | [3] 0.028 | [4] 0.057 | [5] 0.036 | [6] 0.01 | [7] 0.024 | [8] 0.011

FASTKD5 (UniProt Q7L8L6)
inactive: ibrutinib -0.134 | [1] 0.056 | ralimetinib 0.073 | [2] 0.007 | [3] -0.027 | [4] 0.032 | [5] 0.006 | [6] 0.021 | [7] 0.008 | [8] -0.053

ELF2 (UniProt Q15723)
Chain of UniProt Q15723 (Q15723 whole entry, looked up): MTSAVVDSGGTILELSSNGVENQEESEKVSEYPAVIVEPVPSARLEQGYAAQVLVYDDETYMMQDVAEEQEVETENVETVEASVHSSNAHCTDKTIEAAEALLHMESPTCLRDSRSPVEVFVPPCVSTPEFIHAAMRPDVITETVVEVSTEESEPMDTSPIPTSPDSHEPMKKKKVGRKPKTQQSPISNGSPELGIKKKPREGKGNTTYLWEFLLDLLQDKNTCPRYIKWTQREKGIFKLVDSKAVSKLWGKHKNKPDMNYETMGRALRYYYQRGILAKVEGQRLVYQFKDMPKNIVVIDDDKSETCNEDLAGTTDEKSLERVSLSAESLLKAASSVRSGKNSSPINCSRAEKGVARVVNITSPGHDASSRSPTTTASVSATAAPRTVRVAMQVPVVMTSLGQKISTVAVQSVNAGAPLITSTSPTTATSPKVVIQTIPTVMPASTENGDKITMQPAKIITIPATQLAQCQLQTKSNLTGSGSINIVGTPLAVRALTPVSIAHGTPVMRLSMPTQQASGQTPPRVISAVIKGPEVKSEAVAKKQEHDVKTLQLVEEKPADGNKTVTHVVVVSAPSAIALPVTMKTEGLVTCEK
inactive: ibrutinib 0.07 | [1] 0.116 | ralimetinib 0.013 | [2] -0.038 | [3] 0.006 | [4] -0.017 | [5] -0.066 | [6] 0.035 | [7] 0.022 | [8] -0.028

FXR2 (UniProt P51116)
Chain of UniProt P51116 (P51116 whole entry, looked up): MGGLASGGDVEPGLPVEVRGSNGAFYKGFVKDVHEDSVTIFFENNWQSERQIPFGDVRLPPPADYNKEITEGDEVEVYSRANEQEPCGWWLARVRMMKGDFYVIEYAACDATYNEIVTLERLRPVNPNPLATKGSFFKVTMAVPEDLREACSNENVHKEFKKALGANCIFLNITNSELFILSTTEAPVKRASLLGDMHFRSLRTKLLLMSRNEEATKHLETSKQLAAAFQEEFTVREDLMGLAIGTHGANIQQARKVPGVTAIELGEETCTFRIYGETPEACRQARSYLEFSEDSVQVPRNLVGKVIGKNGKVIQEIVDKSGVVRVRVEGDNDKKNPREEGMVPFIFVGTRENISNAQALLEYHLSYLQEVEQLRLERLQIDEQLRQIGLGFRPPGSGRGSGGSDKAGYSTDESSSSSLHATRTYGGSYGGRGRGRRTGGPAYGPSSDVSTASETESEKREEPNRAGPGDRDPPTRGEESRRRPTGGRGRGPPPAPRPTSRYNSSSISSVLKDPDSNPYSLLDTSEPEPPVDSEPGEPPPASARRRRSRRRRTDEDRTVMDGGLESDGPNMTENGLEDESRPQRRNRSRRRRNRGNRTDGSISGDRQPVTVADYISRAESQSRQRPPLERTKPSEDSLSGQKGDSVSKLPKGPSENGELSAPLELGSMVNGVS
inactive: ibrutinib 0.027 | [1] -0.008 | ralimetinib 0.028 | [2] 0.004 | [3] 0.026 | [4] 0.024 | [5] 0.004 | [6] -0.005 | [7] -0.018 | [8] 0.011

EXOC6 (UniProt Q8TAG9)
inactive: ibrutinib 0 | [1] 0.072 | ralimetinib 0.034 | [2] -0.018 | [3] -0.049 | [4] 0.048 | [5] 0.049 | [6] -0.022 | [7] 0.042 | [8] 0.01

EPB41, A0A2R8Y6D0
inactive: ibrutinib 0.04 | [1] 0.007 | ralimetinib 0.171 | [2] 0.094 | [3] -0.061 | [4] -0.012 | [5] 0 | [6] -0.065 | [7] 0.078 | [8] -0.02

FYB1 isoform 3 (UniProt O15117)
inactive: ibrutinib -0.008 | [1] -0.01 | ralimetinib -0.022 | [2] -0.008 | [3] 0.005 | [4] -0.017 | [5] -0.042 | [6] 0.059 | [7] 0.008 | [8] -0.013

DVL2 (UniProt O14641)
Chain of UniProt O14641 (O14641 whole entry, looked up): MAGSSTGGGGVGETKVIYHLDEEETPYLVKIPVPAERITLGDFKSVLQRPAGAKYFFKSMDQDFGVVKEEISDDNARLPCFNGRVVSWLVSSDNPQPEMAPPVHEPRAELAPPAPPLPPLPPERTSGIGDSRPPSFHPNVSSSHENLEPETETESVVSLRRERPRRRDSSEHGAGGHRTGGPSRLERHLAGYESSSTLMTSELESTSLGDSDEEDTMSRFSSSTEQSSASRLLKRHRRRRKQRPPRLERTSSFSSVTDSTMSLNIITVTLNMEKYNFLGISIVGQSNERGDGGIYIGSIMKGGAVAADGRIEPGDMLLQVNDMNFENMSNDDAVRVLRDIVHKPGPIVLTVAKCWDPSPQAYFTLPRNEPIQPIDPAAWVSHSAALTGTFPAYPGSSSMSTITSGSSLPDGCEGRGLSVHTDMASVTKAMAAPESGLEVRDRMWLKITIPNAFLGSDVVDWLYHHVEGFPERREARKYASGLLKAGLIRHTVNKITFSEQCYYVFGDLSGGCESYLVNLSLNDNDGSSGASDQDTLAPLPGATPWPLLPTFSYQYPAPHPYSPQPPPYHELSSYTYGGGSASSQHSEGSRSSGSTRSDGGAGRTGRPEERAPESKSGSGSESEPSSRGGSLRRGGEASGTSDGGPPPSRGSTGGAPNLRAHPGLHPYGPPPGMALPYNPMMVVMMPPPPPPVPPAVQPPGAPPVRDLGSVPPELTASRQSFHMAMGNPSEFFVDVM
inactive: ibrutinib -0.032 | [1] 0.085 | ralimetinib 0.022 | [2] 0.032 | [3] -0.019 | [4] 0.028 | [5] -0.056 | [6] -0.072 | [7] 0.045 | [8] 0.11

FKBP8 isoform 2 (UniProt Q14318)
inactive: ibrutinib 0.022 | [1] -0.016 | ralimetinib 0.018 | [2] -0.017 | [3] 0.027 | [4] -0.041 | [5] 0.024 | [6] 0.034 | [7] 0.007 | [8] -0.053

GIGYF2 (UniProt Q6Y7W6)
inactive: ibrutinib -0.01 | [1] 0.004 | ralimetinib 0.014 | [2] -0.016 | [3] 0.029 | [4] -0.015 | [5] 0.01 | [6] 0.007 | [7] -0.006 | [8] 0.023

FIG4 (UniProt Q92562)
inactive: ibrutinib 0.14 | [1] -0.07 | ralimetinib -0.01 | [2] -0.115 | [3] -0.012 | [4] -0.248 | [5] 0.029 | [6] -0.093 | [7] -0.085 | [8] 0.012

EPN2 (UniProt O95208)
inactive: ibrutinib -0.01 | [1] -0.016 | ralimetinib 0.075 | [2] -0.004 | [3] -0.058 | [4] 0.009 | [5] -0.024 | [6] 0.001 | [7] 0.017 | [8] -0.009

FAM118A (UniProt Q9NWS6)
inactive: ibrutinib -0.024 | [1] 0.01 | ralimetinib 0.041 | [2] -0.052 | [3] -0.01 | [4] -0.004 | [5] -0.052 | [6] 0.015 | [7] 0.014 | [8] -0.004

EWSR1 isoform 5 (UniProt Q01844)
inactive: ibrutinib -0.016 | [1] -0.026 | ralimetinib -0.017 | [2] -0.011 | [3] 0.038 | [4] -0.012 | [5] 0.016 | [6] -0.023 | [7] -0.033 | [8] 0

FADS1, A0A0A0MR51
inactive: ibrutinib 0.011 | [1] 0.178 | ralimetinib 0.094 | [2] 0.094 | [3] -0.003 | [4] -0.032 | [5] 0.002 | [6] 0.113 | [7] -0.08 | [8] -0.115

FHOD1 (UniProt Q9Y613)
Chain of UniProt Q9Y613 (Q9Y613 whole entry, looked up): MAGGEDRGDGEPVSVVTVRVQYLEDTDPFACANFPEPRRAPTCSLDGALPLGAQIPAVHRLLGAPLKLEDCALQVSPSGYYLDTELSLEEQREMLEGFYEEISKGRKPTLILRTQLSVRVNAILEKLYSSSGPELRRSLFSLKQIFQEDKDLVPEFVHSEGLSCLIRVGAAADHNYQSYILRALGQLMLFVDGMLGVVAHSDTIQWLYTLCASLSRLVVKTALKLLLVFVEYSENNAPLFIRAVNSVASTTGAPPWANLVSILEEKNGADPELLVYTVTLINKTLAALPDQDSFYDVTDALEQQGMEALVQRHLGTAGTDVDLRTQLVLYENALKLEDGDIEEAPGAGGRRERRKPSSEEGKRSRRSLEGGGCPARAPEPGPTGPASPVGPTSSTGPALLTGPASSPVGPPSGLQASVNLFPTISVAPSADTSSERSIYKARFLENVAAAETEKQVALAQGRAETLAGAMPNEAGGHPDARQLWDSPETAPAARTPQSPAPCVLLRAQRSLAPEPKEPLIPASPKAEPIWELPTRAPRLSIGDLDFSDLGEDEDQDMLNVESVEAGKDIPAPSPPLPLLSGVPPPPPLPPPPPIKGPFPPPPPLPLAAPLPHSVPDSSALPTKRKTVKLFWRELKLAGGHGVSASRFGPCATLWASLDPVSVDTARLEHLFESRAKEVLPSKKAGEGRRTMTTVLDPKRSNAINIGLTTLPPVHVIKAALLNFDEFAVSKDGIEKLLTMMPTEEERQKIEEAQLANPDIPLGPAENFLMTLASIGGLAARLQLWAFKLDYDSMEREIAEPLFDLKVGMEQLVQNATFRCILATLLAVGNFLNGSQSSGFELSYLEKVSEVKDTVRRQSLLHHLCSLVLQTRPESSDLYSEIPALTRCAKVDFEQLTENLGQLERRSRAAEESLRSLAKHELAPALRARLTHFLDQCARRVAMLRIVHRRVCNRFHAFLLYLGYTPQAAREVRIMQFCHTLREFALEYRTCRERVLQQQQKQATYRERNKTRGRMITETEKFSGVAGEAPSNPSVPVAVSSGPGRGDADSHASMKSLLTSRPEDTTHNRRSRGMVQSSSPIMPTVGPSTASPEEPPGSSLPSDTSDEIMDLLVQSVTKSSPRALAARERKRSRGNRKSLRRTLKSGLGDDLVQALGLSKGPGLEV
inactive: ibrutinib 0.001 | [1] 0.03 | ralimetinib 0.041 | [2] -0.019 | [3] -0.002 | [4] -0.006 | [5] 0.006 | [6] 0.003 | [7] 0.025 | [8] -0.004

DUS3L (UniProt Q96G46)
inactive: ibrutinib 0.012 | [1] -0.003 | ralimetinib 0.023 | [2] -0.034 | [3] -0.007 | [4] 0.004 | [5] -0.007 | [6] 0.014 | [7] 0.001 | [8] -0.003

EPHX2 (UniProt P34913)
Chain of UniProt P34913 (P34913 whole entry, looked up): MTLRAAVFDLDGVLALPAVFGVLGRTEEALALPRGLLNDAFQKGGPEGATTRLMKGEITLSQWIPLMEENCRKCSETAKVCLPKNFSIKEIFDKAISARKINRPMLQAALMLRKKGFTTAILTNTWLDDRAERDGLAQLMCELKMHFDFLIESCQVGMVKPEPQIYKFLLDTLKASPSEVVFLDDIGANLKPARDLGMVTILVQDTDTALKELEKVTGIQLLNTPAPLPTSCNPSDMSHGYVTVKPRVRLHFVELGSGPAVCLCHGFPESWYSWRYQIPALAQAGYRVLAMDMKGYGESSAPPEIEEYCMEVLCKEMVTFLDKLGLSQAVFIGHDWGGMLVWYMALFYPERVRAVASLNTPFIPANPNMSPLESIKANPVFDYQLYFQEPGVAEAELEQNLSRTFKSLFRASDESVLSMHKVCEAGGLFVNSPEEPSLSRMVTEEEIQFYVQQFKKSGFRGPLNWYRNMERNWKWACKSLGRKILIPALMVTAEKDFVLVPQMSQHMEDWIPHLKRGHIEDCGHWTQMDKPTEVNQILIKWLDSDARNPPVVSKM
inactive: ibrutinib 0.051 | [1] -0.002 | ralimetinib -0.001 | [2] -0.02 | [3] 0.099 | [4] 0.004 | [5] -0.006 | [6] 0.11 | [7] 0.06 | [8] 0.051

EDC4 (UniProt Q6P2E9)
inactive: ibrutinib -0.001 | [1] 0.001 | ralimetinib 0.028 | [2] -0.009 | [3] -0.011 | [4] 0.004 | [5] -0.006 | [6] 0.006 | [7] 0 | [8] -0.019

ELAVL1 isoform 2 (UniProt Q15717)
inactive: ibrutinib 0.042 | [1] -0.034 | ralimetinib -0.016 | [2] 0.039 | [3] -0.009 | [4] -0.02 | [5] -0.026 | [6] -0.042 | [7] 0.028 | [8] 0.007

FCHO1 (UniProt O14526)
inactive: ibrutinib -0.053 | [1] 0.022 | ralimetinib 0.018 | [2] 0.014 | [3] 0.013 | [4] 0.031 | [5] 0.018 | [6] 0.002 | [7] 0.004 | [8] 0.041

ERCC4 (UniProt Q92889)
inactive: ibrutinib -0.02 | [1] 0.027 | ralimetinib -0.028 | [2] 0.006 | [3] 0.059 | [4] -0.021 | [5] -0.029 | [6] 0.013 | [7] 0.025 | [8] -0.054
